Laboratory results reported in the supplement of paper PMC3334620.
In all, about 33,000 sequences were measured (“E-score (-0.5 to 0.5)”: median about -0.0014, highest 2% from about 0.25 on). The sample as a whole holds a higher share of the highest values than the screen did.

Each sequence was assayed against T1, Cad1 (UniProt P24813) (assay: PBM E-score (8-mer binding enrichment) (E-score (-0.5 to 0.5)); higher = stronger / more preferred TF binding). Conditions: protein concentration: 100 nM; construct: GST-full length.
T1 sequence: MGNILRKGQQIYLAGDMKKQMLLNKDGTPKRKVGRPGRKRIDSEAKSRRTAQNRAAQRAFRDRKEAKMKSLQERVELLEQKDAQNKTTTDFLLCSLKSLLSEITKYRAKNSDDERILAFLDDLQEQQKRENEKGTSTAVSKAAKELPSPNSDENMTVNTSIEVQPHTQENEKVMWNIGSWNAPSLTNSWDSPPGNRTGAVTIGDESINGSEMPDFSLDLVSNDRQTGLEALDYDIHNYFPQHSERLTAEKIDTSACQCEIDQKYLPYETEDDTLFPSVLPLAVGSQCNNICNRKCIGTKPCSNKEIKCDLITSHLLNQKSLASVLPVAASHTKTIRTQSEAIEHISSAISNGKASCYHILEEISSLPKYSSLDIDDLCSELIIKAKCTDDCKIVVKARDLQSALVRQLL
Summary of the method: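 Full-length yeast transcription factors or their DNA-binding domains, GST-tagged and expressed with PURExpress, were applied at about 100-200 nM to universal all-10-mer Agilent arrays. These arrays had been made double-stranded by primer extension on fresh or once-stripped slides. Detection used fluorescent anti-GST, normalisation used masliner, and E-scores for ungapped eight-base words pooled with reverse complements came from the Universal PBM Analysis Suite.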

Row | Sequence | PBM E-score
1 | CGCTTCTC | -0.0668
2 | CACAGCGA | 0.133
3 | GATTAAAC | 0.0432
4 | GAACGTTC | -0.0713
5 | ATAAGCGA | 0.287
6 | AACGGATC | 0.217
7 | CTCGGATA | 0.193
8 | CGCGCGCA | 0.242
9 | ACTAACAC | 0.184
10 | ATATCAGG | 0.00611
11 | GAGCTTGC | -0.048
12 | CGATGAAG | -0.0787
13 | ATAAATTC | 0.091
14 | CGCTGACC | 0.117
15 | AACTTGAC | 0.0523
16 | CCCGCGGC | 0.0319
17 | GCGTCGAA | 0.116
18 | TACTGCGA | 0.0327
19 | ATGTGCCC | -0.071
20 | CCTTAGCC | -0.00184
21 | GACCGATC | -0.128
22 | GGCTAGCA | -0.135
23 | CACGAAAA | 0.161

Row | Sequence | PBM E-score
24 | AATCTCCC | -0.277
25 | ACAACCAG | 0.145
26 | GTAAGCTA | 0.298
27 | ATGCGCAC | 0.14
28 | CGTAACAA | 0.0611
29 | TAATAATA | 0.29
30 | ATAAACCC | 0.0626
31 | GCTACATA | -0.00397
32 | CCGAACAA | 0.107
33 | ACGCATGC | 0.283
34 | GGCTGACC | -0.121
35 | CAACATAG | -0.073
36 | ACTGATTG | 0.0651
37 | CGGAGTAA | 0.109
38 | AACTTGAG | -0.154
39 | CATTCAGG | -0.0709
40 | AATCCACG | 0.048
41 | TAAAATTA | 0.297
42 | CCGTCTAG | -0.128
43 | AGCGCGCA | 0.355
44 | CTATATTA | 0.241
45 | GATATATA | 0.333
46 | ACGGCTGA | 0.0503

Row | Sequence | PBM E-score
47 | AAATTCAC | 0.0164
48 | AGTCGACG | 0.296
49 | AATTATGG | 0.216
50 | AACGCGAG | 0.115
51 | ACGAAACA | 0.192
52 | CCCCGGAG | -0.2
53 | ATTGCTTA | 0.176
54 | AATCGATG | 0.271
55 | CATGACAA | 0.165
56 | CACAGGAC | -0.0449
57 | ACGCAGAC | 0.0915
58 | ATCACCAC | 0.245
59 | CCATATCA | -0.00962
60 | ATTTTTAG | 0.0211
61 | CATATTAG | 0.179
62 | ACAAATTG | 0.202
63 | ATCCAGGG | -0.173
64 | AGTATATA | 0.285
65 | ACAAATAG | 0.182
66 | AGAATGAT | 0.0516
67 | AATATTCA | 0.157
68 | ATAATTCG | 0.168
69 | CATAACGG | -0.00107

Row | Sequence | PBM E-score
70 | ACGTAATA | 0.311
71 | ACATAACA | 0.273
72 | AGCTCGCA | 0.0143
73 | GCCACAGC | -0.115
74 | CTAAGCTA | 0.135
75 | GCAATTGA | 0.118
76 | CGGGTGGA | -0.0447
77 | ATAATCAG | 0.225
78 | ATTAATGA | 0.306
79 | CTTCGCGA | 0.143
80 | CGCATGTC | 0.0303
81 | TAATCGAA | 0.35
82 | AAGCGCGA | 0.101
83 | CACCGAAA | 0.12
84 | ATAACTCC | 0.0565
85 | GCGGCCGC | 0.175
86 | CATGCCAG | -0.0523
87 | AATCAGCG | 0.211
88 | CACAAATC | 0.126
89 | ATTCACGC | 0.0118
90 | AAGCACAC | -0.0239
91 | TAACGATA | 0.261
92 | CAGTAATA | 0.249

Row | Sequence | PBM E-score
93 | CATAAACC | -0.0325
94 | ACGGACCT | -0.0269
95 | ACATATAC | 0.0911
96 | AAGACAAG | 0.0865
97 | ATCTTTCC | 0.0734
98 | AGTTATAA | -0.037
99 | AATTTGCG | 0.173
100 | ACTAATAC | 0.301
101 | ATAATGAA | 0.166
102 | GTGACTTA | 0.1
103 | GCTAATTA | 0.306
104 | CCAGGCGC | -0.0648
105 | TAATATAA | 0.332
106 | TTCAAAAA | -0.0855
107 | CGAAAACG | 0.0757
108 | CGGCTTTA | -0.151
109 | CACGCACG | -0.131
110 | CTCATGAC | -0.0193
111 | ATTTAGTA | 0.293
